Among all 52,000 compounds or so, about 4,300 (8.3%) were called active. No stated cut-off is given here; in the data, active means survival mostly below about 52% (no sharp cut-off); inactive means mostly above about 56%. The entries come from a sample that favours actives as a whole.

The test system of this assay is DeltatarO mutant. As to the kind of experiment: growth inhibition of S. aureus wild type versus tarO mutant, primary screen, teichoic acid synthesis inhibitors, RN4220, OD600 (AID 463173). Conditions: OD600, 18 h, stronger effect = lower value, screened at 18.75 µg/mL (by protocol).
Take `CC1CCCCN1C(=O)C1COc2ccccc2O1` (stereo not drawn): the survival is 65% (inactive).
In the case of `CCCC(=O)N(c1ccc2oc(-c3ccccc3)c(C(=O)OCC)c2c1)S(=O)(=O)c1ccc(C)cc1` it was 140% (inactive); in that of `CC(=O)Nc1c(C)nn(-c2ccccc2)c1N1CCC(C(=O)Nc2cc(F)ccc2F)CC1`, 79% (inactive); in that of `CCc1ccccc1NC(=O)CSc1nc2c(c(=O)[nH]1)CN(Cc1ccccc1OC)CC2`, 75% (inactive).
Turning to `CC(C)NC(=O)C1CCN(S(C)(=O)=O)CC1`, the survival was 93% (inactive).
With `COc1ccc(S(=O)(=O)NC2(C(F)(F)F)NC(=O)N(CCc3ccccc3)C2=O)cc1` (stereo not drawn), the survival is 99% (inactive).
Take `Cc1ccc(N2CC(NC(=O)CCc3ccccc3)CC2=O)cc1C` (stereo not drawn): the survival is 101% (inactive).
Turning to `N#Cc1ccccc1NC(=O)CSC1=NCCS1`, the survival was 99% (inactive).
For `CCSc1nnc(CNc2ccc(F)cc2)n1CC1CCCO1` (stereo not drawn), the survival is 91% (inactive).
For the compound `CC1CC(C)CN(C(=O)Cn2cnc3c2c(=O)n(C)c(=O)n3C)C1` (stereo not drawn), the survival is 107% (inactive).
As for `CCc1ccc(C(=O)c2cn(CC(=O)NCc3ccc(C)cc3)c3nc(C)ccc3c2=O)cc1`, the survival was 98% (inactive).
Take `O=C(CN1CCN(Cc2ccccc2Cl)C1=O)NCCc1ccc(Cl)cc1`: the survival was 49% (inactive).
Turning to `CCOC(=O)N1CCc2c(sc3c2c(=O)n(CCc2ccccc2)c(=O)n3Cc2c(F)cccc2Cl)C1`, the survival was 85% (inactive).
For `Cc1ccc(CNC(=O)c2cc(-c3ccc(C)c(C)c3)nc3ccccc23)cc1`, the survival is 74% (inactive).
As to `CCS(=O)(=O)N1CCc2cc(C(=O)NCc3ccc(Cl)cc3)ccc21`, the survival is 92% (inactive).
The figure for `O=C(Cc1ccccc1)Nc1sc2c(c1C(=O)Nc1ccc(Br)cc1)CCC2` is 55% (inactive).
For `CC(C(=O)NCc1ccco1)N1CCN(C)CC1` (stereo not drawn), the survival was 95% (inactive).
On to `CSc1nnc2n(-c3cccc(C)c3)c(=O)c3c4c(sc3n12)CCCC4`, for which the survival was 66% (inactive).
Turning to `C[N+](C)(C)CC(O)COc1ccccc1` (stereo not drawn), the survival was 82% (inactive).
As for `COC(=O)CC1Oc2ccc(F)cc2-n2cc(-c3ccc(C)cc3)nc21` (stereo not drawn), the survival was 91% (inactive).
Turning to `O=c1ccc(-c2ccccc2)nn1Cc1c(F)cccc1Cl`, the survival is 55% (inactive).
Consider `Cc1ccc2c(c1)N(C(=O)N1CCC(C(=O)NCc3ccccc3F)CC1)CC(C)O2` (stereo not drawn), for which the survival is 79% (inactive).
Turning to `Cc1cccc(CNC(=O)Cn2ccc3cc(S(=O)(=O)N4CCC(C)CC4)ccc32)c1`, the survival was 76% (inactive).
For the compound `Cc1cccc(NC(=O)C2CCCN(S(=O)(=O)c3ccc4c(c3)CCCC(=O)N4)C2)c1` (stereo not drawn), the survival is 95% (inactive).
`Cc1ccc(-n2nc(C)c3c(C(=O)Nc4ccccc4C(F)(F)F)cc(C)nc32)cc1`: the survival was 95% (inactive).
For the compound `COC(=O)c1c(NC(=O)CCCOc2cccc(C)c2)sc2c1C(C(=O)OC)CC2` (stereo not drawn), the survival was 0% (active).
`O=C(Cn1cc(SCc2ccc(C(F)(F)F)cc2)c2ccccc21)N1CCOCC1`: the survival is 85% (inactive).
On to `COc1cc(Cn2c(=O)sc3ccccc32)ccc1OC(C)C`, for which the survival was 40% (active).
In the case of `CN(Cc1ccccc1)C(=O)CSc1c2c(nc3ccc(Cl)cc13)CCCC2` it was 0% (active); in that of `CC(=O)c1cccc(NC(=O)CCc2c(C)nc3c(-c4ccc(F)cc4)c(C)nn3c2C)c1`, 76% (inactive).
Regarding `COC(=O)c1ccc(C2c3c(-c4ccccc4O)n[nH]c3C(=O)N2Cc2ccncc2)cc1` (stereo not drawn), the survival was 90% (inactive).
For the compound `CCCC(=O)N1CC(=O)Nc2ccc(Cl)cc2C1c1ccc(F)cc1` (stereo not drawn), the survival was 50% (inactive).
Consider `Cc1ccc(-c2cc(-c3ccc4c(c3)NC(=O)CO4)nc3c2COc2ccc(C)cc2-3)cc1`, for which the survival was 96% (inactive).
In the case of `Cc1ccc(Cn2c(C)c(CNCc3ccc(OC(C)C)cc3)c(C(=O)O)c2C)cc1` it was 121% (inactive); in that of `CCOc1ccc(C2CC(=O)Nc3c2c(=O)nc(SCc2ccccc2C)n3C)cc1OC` (stereo not drawn), 42% (active).
`COc1ccccc1-c1cc(C(F)(F)F)nc(S(=O)(=O)CCCC(=O)Nc2cc(OC)c(OC)c(OC)c2)n1`: the survival is 134% (inactive).
As for `COc1ccccc1C(=O)Nc1cccc(OCc2cc(=O)n3c4c(sc3n2)CCCC4)c1`, the survival was 39% (active).
The figure for `COc1ccc(CNC(=O)c2cnn(-c3ccc(OC)cc3)c2C2CCN(C(=O)OC(C)(C)C)CC2)cc1` is 74% (inactive); for `Cc1nn(CCCC(=O)NCc2ccccc2)c(=O)c2cc3sccc3n12` it is 76% (inactive); for `CCN1c2ccccc2-c2nc(SCC(=O)Nc3cc(OC)cc(OC)c3)ncc2S1(=O)=O` it is 37% (active).
For the compound `O=C(NCCc1ccccc1)c1ccc2c(c1)N(Cc1ccc(F)cc1)C(=O)CS2`, the survival is 74% (inactive).
For the compound `Cc1cccc(N2CCN(c3ccc(NC(=O)c4ccccc4)cc3C(=O)O)CC2C)c1` (stereo not drawn), the survival is 81% (inactive).
Regarding `O=C(NN=C1CCCCC1)c1n[nH]c2c1CCC2`, the survival was 97% (inactive).
On to `Cc1cccc(NC(=O)CSc2nc(C)cc(C)c2C(=O)Nc2ccc(Cl)cc2)c1`, for which the survival was 44% (inactive).
Consider `Cc1cccc(OCC(=O)N2CCC(c3nc4ccccc4o3)CC2)c1C`, for which the survival is 81% (inactive).
With `CCS(=O)(=O)NCCc1csc2nc(-c3ccc(C)cc3)nn12`, the survival is 83% (inactive).
Regarding `COC(=O)c1cc2oc(C)cc2n1Cc1c(C)cc(C)cc1C`, the survival is 46% (inactive).
As for `Cn1c(=O)oc2cc(S(=O)(=O)N3CCC(C(=O)N4CCN(c5ccc(Cl)cc5)CC4)CC3)ccc21`, the survival was 56% (inactive).
Take `NC(=O)CSc1nnc(COc2cccc3ccccc23)o1`: the survival is 89% (inactive).
In the case of `COc1ccc(C)cc1NC(=O)N1CCCn2nc(C)cc21` it was 73% (inactive).
In the case of `Cc1cccc(CS(=O)(=O)c2ncc(Cl)c(C(=O)NCc3ccccc3)n2)c1`, the survival is -1% (active).
The figure for `O=C(Nc1cccc(C(F)(F)F)c1)C1CCN(S(=O)(=O)c2cccs2)CC1` is 39% (active).
For the compound `COc1cccc(C(=O)N(Cc2ccc(N(C)C)cc2)Cc2ccco2)c1`, the survival is 69% (inactive).
For `CCOC(=O)c1ccc(N2C(=O)c3n[nH]c(C)c3C2c2cccc(Br)c2)cc1` (stereo not drawn), the survival was 8% (active).
Consider `CC(C)(C)NC(=O)CN1CCC(n2nnc3cc(F)ccc32)CC1`, for which the survival is 93% (inactive).
The figure for `Oc1cccc(-c2nc3ncccn3c2Nc2cccc(C(F)(F)F)c2)c1` is 62% (inactive); for `COc1cccc(CNC(=O)CN2C(=O)COc3ccc(S(=O)(=O)N4CCOCC4)cc32)c1` it is 94% (inactive); for `Cc1ccccc1C(=O)Nc1ccc(OCc2cc(=O)n3cccc(C)c3n2)cc1` it is 88% (inactive).
`O=C(CCN1C(=O)CSC1=O)Nc1ccccc1`: the survival is 114% (inactive).
In the case of `NC(=O)c1cc2ccc(O)cc2oc1=O` it was 74% (inactive).
As for `COC(=O)c1ccccc1NC(=O)Cn1ncc2c(C)n(Cc3ccc(F)cc3)c(C)c2c1=O`, the survival is 52% (inactive).
In the case of `Cc1ccc2nc(/C(C#N)=C/c3ccccc3F)[nH]c2c1`, the survival is 31% (active).
For `O=C(Nc1ccc(Cl)cc1Cl)c1cc(S(=O)(=O)N2CCN(c3ccccc3F)CC2)ccc1F`, the survival is 102% (inactive).
Regarding `CCSc1nc2ccccc2c(OCc2ccccc2Cl)c1C(=O)OC`, the survival was 64% (inactive).
In the case of `Cc1cccc2nc(-c3ccccn3)c(Nc3ccc(F)cc3)n12`, the survival was -9% (active).
Regarding `CCCCn1c(C)nc2ccccc21`, the survival was 104% (inactive).
As for `O=C(CCS(=O)(=O)c1nc(-c2ccc3c(c2)OCO3)cc(C(F)(F)F)n1)Nc1ccc(Br)cc1`, the survival is 94% (inactive).
In the case of `Cc1cccc(-c2noc(-c3cccnc3NCc3ccco3)n2)c1`, the survival is 44% (active).
As to `Cc1ccc2c(=O)cc(C(=O)Nc3nnc(CC(C)C)s3)oc2c1C`, the survival was 61% (inactive).
In the case of `O=C(NCC(c1cccnc1)N1CCN(c2ccccc2F)CC1)c1ccc(F)cc1` (stereo not drawn), the survival was 92% (inactive).
In the case of `COc1ccc(-c2noc(CN(C(=O)COc3cc(C)c(Br)c(C)c3)C(C)C)n2)cc1` it was 31% (active); in that of `Cc1cccc(N2CCN(S(=O)(=O)c3nnc(NC(=O)c4ccc(Cl)cc4)s3)CC2)c1`, 54% (inactive).
Turning to `Cc1ccc(-n2ncc3c(N4CCN(C)CC4)ncnc32)cc1C`, the survival is 89% (inactive).
The figure for `Cc1ccc(NS(=O)(=O)c2cc(Br)cc3c2N(C(=O)C2CC2)CC3)cc1C` is 95% (inactive).
As to `Cc1ccc(CNC(=O)Cc2c(C(=O)O)c(C)cn2C)cc1`, the survival was 89% (inactive).
Turning to `CCc1cccc(C)c1NC(=O)C1CCN(S(=O)(=O)c2c(C)noc2/C=C/c2c(C)cc(C)cc2C)CC1`, the survival was 81% (inactive).
Consider `COc1ccc(NC(=O)CCS(=O)(=O)c2nc(-c3ccc4c(c3)OCO4)cc(C(F)(F)F)n2)cc1`, for which the survival was 103% (inactive).
The figure for `CNC(=S)N1CCN(C(=O)/C(=C/c2ccc(F)cc2)NC(C)=O)CC1` is 95% (inactive); for `COc1cc(-c2ccno2)ccc1S(=O)(=O)N1CCN(c2ccccc2)CC1` it is 72% (inactive); for `CC(C)(C)N(Cc1ccccc1)C(=O)CSc1nnc(CNc2ccc(F)cc2)o1` it is 74% (inactive).
As to `Cc1cc(C)cc(OCC(=O)Nc2ccc(-c3nc4ccccc4s3)cc2)c1`, the survival is 68% (inactive).
`O=C(CSc1nc2c(c(=O)[nH]1)CCCC2)Nc1ccccc1C(F)(F)F`: the survival was 58% (inactive).
Take `COc1ccccc1CNC(=O)C1CCN(S(=O)(=O)c2cn(C)cn2)CC1`: the survival was 0% (active).
`O=C1CC(c2nc(-c3ccccc3)no2)CN1c1ccc2c(c1)OCCO2` (stereo not drawn): the survival is 93% (inactive).
For the compound `COc1ccc(Cl)cc1N(C)C(=O)Cc1noc2ccc(C)cc12`, the survival was 50% (inactive).
Take `COc1cc(S(=O)(=O)NCCc2c(C)[nH]c3ccccc23)c(C)cc1C`: the survival was 56% (inactive).
The figure for `Cc1cccc(NC(=O)Cn2nnc(C(=O)Nc3ccccc3Br)c2N)c1C` is 8% (active).
Take `Cc1ccc(-n2nc(CO)c(C(=O)NCC(c3ccccc3)c3ccccc3)n2)cc1`: the survival was 90% (inactive).
On to `COc1ccc(NC(=O)c2sc3nc4c(cc3c2N)CN(Cc2ccccc2)CC4)c(OC)c1`, for which the survival was 47% (active).
As for `CC1=CCC2C(=O)N(C3CCCCC3)C(=O)C2C1` (stereo not drawn), the survival was 79% (inactive).
Consider `Cc1cccc(NC(=O)c2c(Br)sc3c2CCCC3)c1`, for which the survival is 3% (active).
In the case of `CCOC(=O)c1cc(-c2ccccc2)n(CCC(=O)NCCc2ccccc2)c1C` it was 0% (active); in that of `CN(Cc1ccccc1)c1ccc(-c2nc(-c3ccncc3)no2)cc1[N+](=O)[O-]`, 63% (inactive); in that of `Cc1ccc(CN2c3ccccc3-c3nc(SCC(=O)Nc4c(C)cc(C)cc4C)ncc3S2(=O)=O)cc1`, 128% (inactive).
Turning to `COc1ccc(-c2csc3ncnc(Nc4cccc(F)c4)c23)cc1`, the survival was 0% (active).
Take `CCCn1c2ccccc2c2cnn(CC(=O)Nc3ccc(C)cc3Br)c(=O)c21`: the survival was 94% (inactive).
Regarding `CCc1nnc2c3ccccc3nc(Nc3ccc(C(C)=O)cc3)n12`, the survival was 78% (inactive).
For `O=C(CCCn1c2ccccc2c(=O)c2ccccc21)Nc1cccc(Cl)c1`, the survival was 27% (active).
